Results from the supplement of paper PMC7695840.
Where a name gives a salt, the structure may show the parent alone.

Key:
[1] = system: Staphylococcus aureus MW2 delta-mecA (mecA-); test: normalized GFP fluorescence (growth of mecA- strain) (fraction of control range); higher = more growth of mecA- strain; settings: compound concentration: 150 uM; cefoxitin: subinhibitory; fluorescent label: GFP
In short: (§1)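 Pre-induced S. aureus MW2 mecA+ (DsRed) and ΔmecA (GFP) cells were mixed 1:1 in LB with a daily-set subinhibitory cefoxitin dose. They were dispensed at 5 µL/well onto 150 μM compound (1.5% DMSO) in 1536-well plates, single replicate. Growth was 20 h at 37 °C, 90% humidity, unshaken, and DsRed (540/590) and GFP (485/520) were then read. Each channel was scaled per plate between the medians of the single-strain controls. Plates with high No Treatment ratios and rows with DsRed/GFP >10 were excluded.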

[2] = system: Staphylococcus aureus MW2 (mecA+); test: normalized DsRed fluorescence (growth of mecA+ strain) (fraction of control range); higher = more growth of mecA+ strain; settings: compound concentration: 150 uM; cefoxitin: subinhibitory; fluorescent label: DsRed
In short: as §1

Row | SMILES | normalized GFP fluorescence [1] | normalized DsRed fluorescence [2]
1 | CCN1CCCC(OC(=O)C(c2ccccc2)c2ccccc2)C1 (configuration not stated) | 0.427 | 0.501
2 | Oc1cccc(O)c1 | 0.565 | 0.516
3 | Cc1ccccc1OCC(O)CO (configuration not stated) | 0.392 | 0.853
4 | O=C(O)Cc1ccccc1Nc1c(Cl)cccc1Cl [Diclofenac] | 0.0393 | 0.175
5 | CC(N/C(=N\C#N)Nc1ccncc1)C(C)(C)C (configuration not stated) | 0.124 | 1.44
6 | O=C(O)c1cc(/N=N/c2ccc(S(=O)(=O)Nc3ccccn3)cc2)ccc1O [Sulfasalazine (Azulfidine)] | 0.311 | 0.584
7 | NS(=O)(=O)c1cc(C(=O)O)c(NCc2ccco2)cc1Cl | 0.306 | 0.841
8 | NC(N)=Nc1nc(CSCC/C(N)=N/S(N)(=O)=O)cs1 | 0.53 | 0.755
9 | COc1ccccc1OCCNCC(O)COc1cccc2[nH]c3ccccc3c12 (configuration not stated) | 0.0386 | 1.17
10 | COc1cc(OC)c(C(=O)CCCN2CCCC2)c(OC)c1 [Buflomedil HCl] | 0.4 | 0.499
11 | Clc1ccc2nsnc2c1NC1=NCCN1 [Tizanidine HCl] | 0.539 | 0.515
12 | CC(=O)OCC(=O)[C@@]1(O)CC[C@H]2[C@@H]3CCC4=CC(=O)CC[C@]4(C)[C@@]3(F)[C@@H](O)C[C@@]21C | 0.287 | 0.642
13 | CCN(CC)CC#CCOC(=O)C(O)(c1ccccc1)C1CCCCC1 (configuration not stated) | 0.0426 | 0.796
14 | Cc1noc(NS(=O)(=O)c2ccc(N)cc2)c1C | 0.025 | 0.437
15 | CC(C)NCC(O)COc1ccc(CCOCC2CC2)cc1 (configuration not stated) [Betaxolol hydrochloride (Betoptic)] | 0.372 | 0.674
16 | O=C(O)P(=O)(O)O | 0.285 | 0.7
